Data taken from the supplement of paper PMC10646978.
± gives the standard deviation.

How the values were obtained:
Details in all cases: modulator concentration 10 µM
[1] = system: RAW-Dual (murine macrophage reporter line); experiment: NF-kB reporter (SEAP) activity fold change vs agonist alone; higher = enhanced NF-kB activity
In short: (§1)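 Overnight stimulation with a PRR agonist followed pre-incubation for 1 hour at 37 °C with compound at 10 μM final. This was done in RAW-Dual murine macrophage reporter cells seeded at 50 000 per well in 384-well plates. NF-κB (SEAP, QUANTI-Blue absorbance at 620 nm) and IRF (Lucia luciferase, QUANTI-Luc luminescence) were read from the supernatant. Each reporter's fold change relative to the mean agonist-only control on the same plate was averaged over replicate plates.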

[2] = system: RAW-Dual (murine macrophage reporter line); experiment: IRF reporter (Lucia luciferase) activity fold change vs agonist alone; higher = enhanced IRF activity
In short: as §1

[3] = system: RAW-Dual (murine macrophage reporter line); experiment: viability score (confluency relative to resting cells, overnight) (fraction); higher = more viable, active = viable (0.7 or more)
In short: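 RAW-Dual macrophages in 384-well plates were incubated overnight with compound, final concentration 10 μM. Confluency images from IncuCyte were processed in IncuCyte software into two masks covering all imaged wells. The viability score is each well's confluency relative to resting cells, and a compound met the cutoff when both masks exceeded 70% of resting cells.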

[4] = agonist: CpG ODN 1826 0.5 ug/mL

SMILES	NF-kB reporter [1, 4]	NF-kB reporter ([1]; agonist: LPS 0.1 ug/mL)	NF-kB reporter ([1]; agonist: MPLA […])	IRF reporter ([2]; agonist: 3'3'-cGAMP 10 ug/mL)	IRF reporter ([2]; agonist: LPS 0.1 ug/mL)	IRF reporter ([2]; agonist: MPLA […])	viability score [3]
CC(C)(C)c1ccc(C(=O)CCCN2CCC(OC(c3ccccc3)c3ccccc3)CC2)cc1	0.99 ± 0.25	1.05 ± 0.081	1.02 ± 0.073	0.646 ± 0.024	1.18 ± 0.23	1.21 ± 0.13	1 (active)
COC(=O)C1C(=O)C(=CNc2ccccc2C)C(=O)CC1(C)C (centres undefined)	1.07 ± 0.092	1.02 ± 0.075	1.03 ± 0.1	0.993 ± 0.049	1.12 ± 0.34	1.08 ± 0.2	1.03 (active)
C[C@@H]1COC(Nc2ccc3ncnc(Nc4ccc(OCc5nccs5)c(Cl)c4)c3c2)=N1	0.381 ± 0.07	0.881 ± 0.17	0.84 ± 0.065	0.186 ± 0.023	0.833 ± 0.2	1.27 ± 0.23	0.595 (inactive)
O=C(C=Cc1ccc2c(c1)OCO2)NCc1ccccn1	0.994 ± 0.16	1.08 ± 0.089	0.897 ± 0.069	0.933 ± 0.041	1.27 ± 0.27	1.28 ± 0.15	0.994 (active)
COc1cc2c(cc1OC)C(=S)NC1(CCCC1)C2	0.886 ± 0.33	0.985 ± 0.12	0.941 ± 0.1	0.962 ± 0.04	1.04 ± 0.16	1.28 ± 0.23	0.596 (inactive)
C=CCNC(=O)COc1ccccc1C	0.782 ± 0.073	0.887 ± 0.042	0.985 ± 0.086	1.05 ± 0.048	1.36 ± 0.082	1.48 ± 0.16	1 (active)
CC(C)(O)C#Cc1ccccn1	0.931 ± 0.052	0.93 ± 0.14	0.909 ± 0.072	0.916 ± 0.05	1.11 ± 0.096	1.08 ± 0.29	1.01 (active)
Clc1ccc(-c2nc(-c3ccc(I)cc3)[nH]c2-c2ccc(Cl)cc2)cc1	0.641 ± 0.049	0.91 ± 0.1	0.985 ± 0.1	0.929 ± 0.082	1.19 ± 0.24	1.27 ± 0.3	1.02 (active)
COc1ccc(-c2oc3ccc(OC)cc3c2C(=O)Nc2ccccc2C)cc1	0.917 ± 0.047	1.17 ± 0.092	0.959 ± 0.073	1 ± 0.055	1.1 ± 0.073	1.12 ± 0.11	1 (active)
CC(=NN1CCN(Cc2cccc3ccccc23)CC1)c1ccc(Br)cc1	1.08 ± 0.12	1.04 ± 0.071	1.08 ± 0.044	1 ± 0.13	1.05 ± 0.12	1.11 ± 0.29	1 (active)
O=C(NCC1CCN(C(=O)c2ccncc2)CC1)c1ccc(Oc2ccccc2)cc1	0.988 ± 0.058	0.954 ± 0.096	0.893 ± 0.026	0.873 ± 0.066	0.882 ± 0.057	0.932 ± 0.12	0.997 (active)
Cc1nnc(C)n1N=Cc1ccc(Cl)c([N+](=O)[O-])c1	0.797 ± 0.062	0.874 ± 0.091	1.2 ± 0.1	0.898 ± 0.045	1.07 ± 0.072	1 ± 0.1	0.99 (active)
CCN1C(=O)CC(NCCc2ccc(S(N)(=O)=O)cc2)C1=O (centres undefined)	0.979 ± 0.056	1.03 ± 0.074	0.905 ± 0.065	0.961 ± 0.035	1.46 ± 0.19	1.22 ± 0.16	0.997 (active)
O=S(=O)(c1ccc(Cl)cc1)N1CCN(C2CC3CCC2C3)CC1 (centres undefined)	0.926 ± 0.062	0.994 ± 0.061	0.972 ± 0.068	1.02 ± 0.037	1.42 ± 0.14	1.24 ± 0.13	0.984 (active)
N[C@@H](Cc1cc(I)c(Oc2cc(I)c(O)c(I)c2)c(I)c1)C(=O)O	0.496 ± 0.045	0.804 ± 0.069	0.908 ± 0.19	0.572 ± 0.044	1.15 ± 0.2	1.23 ± 0.31	1.03 (active)
Cl.O=C(O)/C=C/c1ccc(Cn2ccnc2)cc1	1.43 ± 0.19	1.32 ± 0.25	0.979 ± 0.069	0.909 ± 0.028	1.34 ± 0.23	0.87 ± 0.096	0.988 (active)
COc1ccc(NC(=O)CN2C(=O)c3ccccc3C2=O)c([N+](=O)[O-])c1	0.798 ± 0.064	0.948 ± 0.087	0.989 ± 0.11	0.963 ± 0.048	1.29 ± 0.082	1.36 ± 0.13	1.01 (active)
Nc1c2c(nc3ccccc13)CCCC2 [Prestw-329]	0.919 ± 0.075	0.967 ± 0.084	1.24 ± 0.11	1 ± 0.057	1.55 ± 0.12	1.66 ± 0.14	1 (active)
O=C(Nc1ccncc1)c1ccc(OCC2CCOCC2)nc1	1.15 ± 0.063	1.39 ± 0.12	1.28 ± 0.082	1.22 ± 0.083	1.28 ± 0.11	1.24 ± 0.34	0.996 (active)
Cc1ccc(C(=O)NC2CCN(c3ccc4nncn4n3)C2)c(C)c1 (centres undefined)	0.957 ± 0.13	1.02 ± 0.081	1.15 ± 0.15	1.03 ± 0.066	0.995 ± 0.18	0.935 ± 0.42	1 (active)
O=S(=O)(Nc1ccc(-c2nc3cccnc3s2)cc1)c1cccs1	0.902 ± 0.23	0.748 ± 0.23	0.566 ± 0.07	0.783 ± 0.027	0.973 ± 0.37	0.892 ± 0.12	0.672 (inactive)
Br.O=S(=O)(c1ccc(-c2csc(Nc3cccc4ccccc34)n2)cc1)N1CCOCC1	0.907 ± 0.077	1.01 ± 0.089	1 ± 0.061	0.769 ± 0.053	1.25 ± 0.08	1.12 ± 0.32	1 (active)
COc1ccc(C2OCC3C(c4ccc(OC)c(OC)c4)OCC23)cc1OC (centres undefined)	1.18 ± 0.091	1.03 ± 0.094	1.08 ± 0.11	1.11 ± 0.088	1.07 ± 0.13	1.21 ± 0.23	1.01 (active)
COc1ccccc1-n1ncc2c(C)nnc(SCC(=O)NCc3ccccc3Cl)c21	0.739 ± 0.33	0.987 ± 0.077	0.761 ± 0.19	0.781 ± 0.13	0.882 ± 0.15	0.781 ± 0.15	0.944 (active)
COc1cccc(CCc2ccccc2OCC(CN(C)C)OC(=O)CCC(=O)O)c1.Cl (centres undefined)	0.428 ± 0.063	0.948 ± 0.3	0.925 ± 0.057	0.512 ± 0.018	1.25 ± 0.31	0.984 ± 0.19	0.995 (active)
CCOc1ccccc1NC(=O)NCc1sc(-c2ccccc2Cl)nc1C	0.768 ± 0.19	1.07 ± 0.058	0.98 ± 0.072	0.89 ± 0.048	0.926 ± 0.17	0.898 ± 0.11	1 (active)
N=C1NC(=O)C(=Cc2ccc(-c3cccc(Cl)c3)o2)S1	0.688 ± 0.091	0.695 ± 0.048	1.77 ± 0.11	1.39 ± 0.11	1.17 ± 0.14	2.82 ± 0.65	0.932 (active)
